Experimental data from PubChem BioAssay (EPA / NIEHS).
Records with an inconclusive call do not appear. The source made the active and inactive calls. The calls were made as follows, unless noted: active = hit-call score of the fitted dose curve at least 0.9, where 1 is the maximum; inactive = score below 0.9.

Key:
[1] = CCTE_Mundy_HCI_Cortical_Synap_Neur_Matur_SynapseCount: CCTE's Synaptogenesis and Neurite Maturation Assay in rat cortical cells for Synapse Count, Mundy Lab (AID 2284218)
Procedure, shortened: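 Read-out: synapse number per neuron, automated high-content imaging of fixed cells immunostained for MAP2 and synaptophysin plus Hoechst nuclei. Rat primary cortical cultures, AraC at DIV 5, chemical dosing DIV 7–12. Positive-direction fit relative to DMSO.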

[2] = CCTE_Mundy_HCI_Cortical_Synap_Neur_Matur_NeuriteCount: CCTE's Synaptogenesis and Neurite Maturation Assay in rat cortical cells for Neurite Count, Mundy Lab (AID 2284222)
Procedure, shortened: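 In this multiplexed morphology readout, rat primary cortical neurons are fixed at DIV 12 following dosing at DIV 7 and stained for MAP2, synaptophysin and nuclei. High-content image analysis yields neurite count.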

[3] = CCTE_Mundy_HCI_Cortical_Synap_Neur_Matur_CellBodySpotCount: CCTE's Synaptogenesis and Neurite Maturation Assay in rat cortical cells for Cell Body Spot Count, Mundy Lab (AID 2284223)
Procedure, shortened: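 Read-out: cell body-associated synaptophysin puncta per neuron, imaged after MAP2, synaptophysin and Hoechst staining. Rat cortical cells, AraC DIV 5, chemical dosing DIV 7, fixation DIV 12. Activity fitted in positive direction relative to DMSO baseline.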

[4] = CCTE_Mundy_HCI_hNP1_Pro_ResponderAvgInten: CCTE's Proliferation Assay in human neuroprogenitor cells, Mundy Lab (AID 2284224; active = hit-call score of the fitted dose curve at least 0.9, where 1 is the maximum;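 also: human neural progenitor cells hNP1 derived from WA09 embryonic stem cells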)
Procedure, shortened: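 Human neuroprogenitors (hNP1, WA09 lineage) receive test chemical after 40 to 44 hours of attachment. A four-hour BrdU pulse begins twenty hours later, followed by fixation and high content imaging; signal is referenced to DMSO controls.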

[5] = UKN2_HCS_IMR90_cell_viability: Viability Assessment in the University of Konstanz (UKN) Leist Lab Neural Crest Cell Migration Assay in human induced IMR90 Pluripotent Stem Cells (UKN2) (AID 2284233);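 also: viability of neural crest cells differentiated from IMR90 iPSC measured by calcein-AM fluorescence imaging; cells exposed to compound for 24 h after a 24 h migration phase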
Procedure, shortened: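 cMINC format, iPSC-derived neural crest (IMR90); 24 h migration (EGF/FGF, N2-S), then 24 h toxicant. Calcein-AM/H-33342 stain 30 min; fluorescence intensity by HCS; DMSO-normalised, bidirectional fitting.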

[6] = CCTE_Mundy_HCI_Cortical_NOG_NeuronCount: CCTE's Neurite Outgrowth Assay in rat cortical cells for Neuron Count, Mundy Lab (AID 2284236; active = hit-call score of the fitted dose curve at least 0.9, where 1 is the maximum;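 also: neurons counted by imaging betaIII-tubulin and Hoechst stained cortical cells; cells exposed to compound for about 48 hours before fixation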)
Procedure, shortened: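 Read-out: neuron number by high-content imaging of betaIII-tubulin (Alexa Fluor-488) and Hoechst-labelled rat primary cortical cells.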

[7] = CCTE_Mundy_HCI_Cortical_NOG_BPCount: CCTE's Neurite Outgrowth Assay in rat cortical cells for Branch Point Count, Mundy Lab (AID 2284237)
Procedure, shortened: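 Measured 50.33 h after dosing, this morphology endpoint uses rat primary cortical cultures labelled for betaIII-tubulin. Branch points are quantified by high-content imaging, with DMSO as negative control and baseline.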

[8] = CCTE_Mundy_HCI_hNP1_Casp3_7: CCTE's Caspase-Glo 3/7 Assay in human neuroprogenitor cells for Apoptosis, Mundy Lab (AID 2284240)
Procedure, shortened: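 Neuroepithelial-lineage stem cells from WA09 embryonic cells were treated with chemicals after 40–44 h of culture. Twenty-four hours later, caspase-3/7 activation was detected luminescently after a 30 min room-temperature reagent step, with DMSO as baseline.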

[9] = CCTE_Mundy_HCI_hNP1_CellTiter: CCTE's Cell Titer-Glo 2 Assay in human neuroprogenitor cells for Viability, Mundy Lab (AID 2284241; active = hit-call score of the fitted dose curve at least 0.9, where 1 is the maximum)
Procedure, shortened: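 Measures ATP content in human neural progenitors derived from WA09 embryonic cells. Read-out at 26.5 hours after dosing, with DMSO serving as the negative control and baseline.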

[10] = CCTE_Mundy_HCI_Cortical_Synap_Neur_Matur_NeuronCount: CCTE's Synaptogenesis and Neurite Maturation Assay in rat cortical cells for Neuron Count, Mundy Lab (AID 2284242; active = hit-call score of the fitted dose curve at least 0.9, where 1 is the maximum)
Procedure, shortened: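 Rat cortical cultures; AraC DIV 5; chemical dosing + media change DIV 7 to DIV 12 (288.33 h readout). Fix, Hoechst, anti-MAP2/anti-synaptophysin immunostain; HCI neuron count vs DMSO baseline.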

[11] = IUF_NPC2c_oligodendrocyte_migration_120hr: Leibniz Research Institute for Environmental Medicine (IUF) 120-hour Neural Progenitor Cell Migration Assay for Oligodendrocyte Migration (NPC2c) (AID 2284297);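 also: O4-positive oligodendrocyte migration distance divided by radial glia migration distance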
Procedure, shortened: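 hNPC spheres (GW 16-19 cortex), PDL/laminin, DMEM/F12 3:1 + 1% N2, 37C. Dosing day 0–5, half feed day 3, DMSO ≤0.1%. Fixed 120 h; O4 ICC + Hoechst, HCI. Readout: mean oligodendrocyte distance from sphere edge / radial glia distance.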

[12] = IUF_NPC2a_radial_glia_migration_120hr: Leibniz Research Institute for Environmental Medicine (IUF) 120-hour Neural Progenitor Cell Migration Assay for Radial Glia Migration (NPC2a) (AID 2284298)
Procedure, shortened: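 Hoechst-stained nuclei imaged at 120 h; algorithm maps sphere core by densest nuclei, sets migration edge at density threshold, gives radial glia migration distance (um) per well vs DMSO. hNPC spheres (0.3 mm), PDL/laminin, DMEM/F12 3:1 + 1% N2.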

[13] = IUF_NPC2a_radial_glia_migration_72hr: Leibniz Research Institute for Environmental Medicine (IUF) 72-hour Neural Progenitor Cell Migration Assay for Radial Glia Migration (NPC2a) (AID 2284299)
Procedure, shortened: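 Readout: mean of four manual brightfield measurements of radial glia migration distance (um) at 72 h. hNPC spheres (0.3 mm) exposed to 7 compound concentrations plus solvent control on PDL/laminin, 37C, 5% CO2; activity fitted relative to DMSO.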

[14] = IUF_NPC2b_neuronal_migration_120hr: Leibniz Research Institute for Environmental Medicine (IUF) 120-hour Neural Progenitor Cell Migration Assay for Neuron Migration (NPC2b) (AID 2284300)
Procedure, shortened: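 hNPC spheres, PDL/laminin, DMEM:F12 3:1 + 1% N2, 37C/5% CO2; 7 concentrations + solvent control (DMSO ≤0.1%), 5 d exposure, half-feed day 3. Fix 120 h, TUBB3 ICC, HCI: mean neuron migration distance ÷ glia distance.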

[15] = IUF_NPC3_neuronal_differentiation_120hr: Leibniz Research Institute for Environmental Medicine (IUF) 120-hour Neuronal Differentiation Assay (NPC3) (AID 2284301)
Procedure, shortened: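 Neuronal differentiation of primary human neural progenitors measured by high-content imaging: percent TUBB3+ of Hoechst+ nuclei within migrated area at 120 h, seven-point serial dilution plus solvent control, gain or loss relative to DMSO.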

[16] = IUF_NPC4_neurite_length_120hr: Leibniz Research Institute for Environmental Medicine (IUF) 120-hour Neuronal Morphology Assay for Neurite Length (NPC4) (AID 2284302)
Procedure, shortened: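 Neurons from differentiating human fetal neural progenitor spheres are scored for average neurite length after five days of compound exposure. Fitting uses DMSO as negative control.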

[17] = IUF_NPC5_oligodendrocyte_differentiation_120hr: Leibniz Research Institute for Environmental Medicine (IUF) 120-hour Oligodendrocyte Differentiation Assay (NPC5) (AID 2284304; active = hit-call score of the fitted dose curve at least 0.9, where 1 is the maximum;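 also: primary human fetal neural progenitor spheres plated to migrate and differentiate; share of O4-positive cells among Hoechst nuclei found by CNN image analysis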)
Procedure, shortened: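 hNPC spheres, fetal cortex GW 16-19; PDL/laminin, DMEM:F12 3:1 + 1% N2, 37C/5% CO2; 7 concentrations + solvent control, 5 d exposure, half-change day 3. Readout: %O4+ of Hoechst+ nuclei in migration area, CNN classification; DMSO baseline.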

[18] = IUF_NPC4_neurite_area_120hr: Leibniz Research Institute for Environmental Medicine (IUF) 120-hour Neuronal Morphology Assay for Neurite Area (NPC4) (AID 2284305; active = hit-call score of the fitted dose curve at least 0.9, where 1 is the maximum)
Procedure, shortened: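 Endpoint at 120 h: automated imaging of TUBB3/Hoechst-stained differentiating human neural progenitor spheres, neurite area per neuron from skeletonization. DMSO solvent control, not above 0.1%, set the baseline; medium was half-replaced on day 3.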

[19] = IUF_NPC2-5_cytotoxicity_72hr: Cytotoxicity Assessment at 72 hours in the Leibniz Research Institute for Environmental Medicine (IUF) Neural Progenitor Cell Migration and Differentiation Assay for Cytotoxicity (NPC2-5) (AID 2284306; active = hit-call score of the fitted dose curve at least 0.9, where 1 is the maximum;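 also: LDH release into supernatant measured by resorufin fluorescence marking membrane damage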)
Procedure, shortened: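 Primary human neural progenitor spheres migrate and differentiate on laminin. Compound is present from the start of differentiation, with DMSO kept at or below 0.1%. At 72 h, supernatant LDH is quantified fluorometrically, with values fitted in the positive direction.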

[20] = IUF_NPC2-5_cell_number_120hr: Cell Number Assessment at 120 hours in the Leibniz Research Institute for Environmental Medicine (IUF) Neural Progenitor Cell Migration and Differentiation Assay (NPC2-5) (AID 2284308);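 also: count of Hoechst-stained nuclei in migration zone around plated human neural progenitor spheres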
Procedure, shortened: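 Hoechst-stained nuclei within the migration area were counted by automated high content imaging after 120 h. Single hNPC spheres differentiated on poly-D-lysine/laminin in DMEM/F12 (3:1) with 1% N2, compound present throughout, DMSO ≤0.1%.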

[21] = IUF_NPC2-5_viability_120hr: Viability Assessment at 120 hours in the Leibniz Research Institute for Environmental Medicine (IUF) Neural Progenitor Cell Migration and Differentiation Assay (NPC2-5) (AID 2284312)
Procedure, shortened: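 Human fetal (GW 16-19) neural progenitor spheres of 0.3 mm were plated on poly-D-lysine/laminin in N2 differentiation medium and exposed from day 0 for 120 h, with half-medium refresh at day 3. Viability was read as alamar blue resazurin-to-resorufin fluorescence against DMSO.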

[22] = CCTE_Mundy_HCI_iCellGluta_NOG_NeuriteLength: CCTE's Neurite Outgrowth Assay in iCellGluta cells for Neurite Length, Mundy Lab (AID 2284318; active = hit-call score of the fitted dose curve at least 0.9, where 1 is the maximum)
Procedure, shortened: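 Automated high-content imaging of betaIII-tubulin (Alexa Fluor-488) and Hoechst-stained cells gave neurite length, normalized to the DMSO baseline.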

[23] = IUF_NPC1_cytotoxicity_72hr: Cytotoxicity Assessment at 72 hours in the Leibniz Research Institute for Environmental Medicine (IUF) Neural Progenitor Cell Proliferation Assay (NPC1) (AID 2284332; active = hit-call score of the fitted dose curve at least 0.9, where 1 is the maximum;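 also: rising LDH signal means more cytotoxicity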)
Procedure, shortened: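 LDH in supernatant, resazurin→resorufin fluorescence (RFU), 72 h exposure, no re-dosing. Cells: primary hNPC spheres, one per well, EGF+FGF medium, 37C/5% CO2, pH 7.2-7.6. Fit: positive direction vs baseline and dynamic range.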

[24] = CCTE_Mundy_HCI_iCellGluta_NOG_NeuronCount: CCTE's Neurite Outgrowth Assay in iCellGluta cells for Neuron Count, Mundy Lab (AID 2284340; active = hit-call score of the fitted dose curve at least 0.9, where 1 is the maximum;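 also: cells fixed about 48 h after compound addition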)
Procedure, shortened: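 Neuron count read by automated high-content imaging of Hoechst 33342 and betaIII-tubulin/Alexa Fluor-488 labelling in human iPSC glutamatergic neurons. Activity fitted relative to DMSO.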

[25] = CCTE_Mundy_HCI_iCellGluta_NOG_NeuriteCount: CCTE's Neurite Outgrowth Assay in iCellGluta cells for Neurite Count, Mundy Lab (AID 2284342; active = hit-call score of the fitted dose curve at least 0.9, where 1 is the maximum;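 also: chemical exposure about 48 hours starting 2 hours after plating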)

Measured: outcome

CC(=O)N[C@@H](CC(=O)O)C(=O)O
inactive: all assays above
